In PubChem BioAssay AID1159580 (chemical genetic matrix, 2015):
Among all 5,500 compounds or so, about 2,000 (36%) were called active. Roughly 18% stayed inconclusive and do not appear here. No stated cut-off is given here; in the data, active means normalized growth mostly below about 0.91 (no sharp cut-off); inconclusive means no clear call, values can overlap the other calls; inactive means mostly above about 0.92. This is one part of the list.

Assay: chemical genetic growth profiling, strain panel (AID 1159580);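 further: tested at 20 µM; growth read once vehicle control cultures reached saturation at 30 °C; 1 = growth at the plate median or of vehicle wells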
Conditions: S. cerevisiae deletion strains, growth OD
[1] = locus YAR019C, strain CDC15, stronger effect = lower value
[2] = locus YBL105C, strain PKC1, stronger effect = lower value
[3] = locus YBR135W, strain CKS1, stronger effect = lower value
[4] = locus YBR136W, strain MEC1, stronger effect = lower value
[5] = locus YBR160W, strain CDC28, stronger effect = lower value
[6] = locus YDL017W, strain CDC7, stronger effect = lower value
[7] = locus YDL028C, strain MPS1, stronger effect = lower value
[8] = locus YDL101C, strain DUN1, stronger effect = lower value
[9] = locus YDL108W, strain KIN28, stronger effect = lower value
[10] = locus YDL132W, strain cdc53, stronger effect = lower value
[11] = locus YDL214C, strain PRR2, stronger effect = lower value
[12] = locus YDR052C, strain DBF4, stronger effect = lower value
[13] = locus YDR054C, strain cdc34, stronger effect = lower value
[14] = locus YDR226W, strain ADK1, stronger effect = lower value
[15] = locus YDR477W, strain SNF1, stronger effect = lower value
[16] = locus YER123W, strain YCK3, stronger effect = lower value
[17] = locus YER133W, strain GLC7, stronger effect = lower value
[18] = locus YFL009W, strain cdc4, stronger effect = lower value
[19] = locus YFL029C, strain CAK1, stronger effect = lower value
[20] = locus YFR003C, strain YPI1, stronger effect = lower value
[21] = locus YFR019W, strain FAB1, stronger effect = lower value
[22] = locus YFR028C, strain CDC14, stronger effect = lower value
[23] = locus YGR040W, strain KSS1, stronger effect = lower value
[24] = locus YGR052W, strain FMP48, stronger effect = lower value
[25] = locus YGR092W, strain DBF2, stronger effect = lower value
[26] = locus YHR030C, strain SLT2, stronger effect = lower value
[27] = locus YHR079C, strain IRE1, stronger effect = lower value
[28] = locus YHR082C, strain KSP1, stronger effect = lower value
[29] = locus YHR205W, strain SCH9, stronger effect = lower value
[30] = locus YIL147C, strain SLN1, stronger effect = lower value
[31] = locus YJL095W, strain BCK1, stronger effect = lower value
[32] = locus YJL128C, strain PBS2, stronger effect = lower value
[33] = locus YJL157C, strain FAR1, stronger effect = lower value
[34] = locus YJR016C, strain ILV3, stronger effect = lower value
[35] = locus YJR066W, strain TOR1 (second series), stronger effect = lower value
[36] = locus YJR066W, strain TOR1, stronger effect = lower value
[37] = locus YKL048C, strain ELM1, stronger effect = lower value
[38] = locus YKL067W, strain YNK1, stronger effect = lower value
[39] = locus YKL101W, strain HSL1, stronger effect = lower value
[40] = locus YKL193C, strain SDS22, stronger effect = lower value
[41] = locus YKL203C, strain TOR2, stronger effect = lower value
[42] = locus YLR113W, strain HOG1, stronger effect = lower value
[43] = locus YLR133W, strain CKI1, stronger effect = lower value
[44] = locus YLR403W, strain SFP1, stronger effect = lower value
[45] = locus YML070W, strain DAK1, stronger effect = lower value
[46] = locus YMR001C, strain CDC5, stronger effect = lower value
[47] = locus YMR205C, strain PFK2 (second series), stronger effect = lower value
[48] = locus YMR277W, strain FCP1, stronger effect = lower value
[49] = locus YNL006W, strain LST8, stronger effect = lower value
[50] = locus YNL020C, strain ARK1, stronger effect = lower value
[51] = locus YNL161W, strain CBK1, stronger effect = lower value
[52] = locus YNL183C, strain NPR1, stronger effect = lower value
[53] = locus YNL207W, strain RIO2, stronger effect = lower value
[54] = locus YNL222W, strain SSU72, stronger effect = lower value
[55] = locus YNL307C, strain MCK1 (second series), stronger effect = lower value
[56] = locus YOL078W, strain AVO1, stronger effect = lower value
[57] = locus YOL136C, strain PFK27, stronger effect = lower value
[58] = locus YOR061W, strain CKA2, stronger effect = lower value
[59] = locus YOR119C, strain RIO1, stronger effect = lower value
[60] = locus YOR231W, strain MKK1, stronger effect = lower value
[61] = locus YOR329C, strain SCD5, stronger effect = lower value
[62] = locus YPL031C, strain PHO85, stronger effect = lower value
[63] = locus YPL153C, strain RAD53, stronger effect = lower value
[64] = locus YPL204W, strain HRR25, stronger effect = lower value
[65] = locus YPL209C, strain IPL1, stronger effect = lower value
[66] = locus YPL256C, strain CLN2, stronger effect = lower value
[67] = locus YPR025C, strain CCL1, stronger effect = lower value
[68] = locus YPR106W, strain ISR1, stronger effect = lower value
[69] = locus YPR111W, strain DBF20, stronger effect = lower value
[70] = strain NNK1, stronger effect = lower value
[71] = strain TSCII, stronger effect = lower value

Measured: normalized growth

Cc1cc(Cl)ccc1NNC(=O)c1snnc1C
active: [26] 0.815 | [42] 0.84
inactive: [1] 0.971 | [2] 0.949 | [3] 0.967 | [4] 0.949 | [5] 0.959 | [6] 0.951 | [7] 0.969 | [8] 0.968 | [9] 0.955 | [10] 0.978 | [11] 0.907 | [12] 0.957 | [13] 0.974 | [14] 0.977 | [15] 0.907 | [16] 0.816 | [17] 0.909 | [18] 0.979 | [19] 0.957 | [20] 0.957 | [21] 0.885 | [22] 0.958 | [23] 0.881 | [24] 0.965 | [25] 0.824 | [27] 0.919 | [28] 0.979 | [29] 0.919 | [30] 0.966 | [31] 0.888 | [32] 0.943 | [33] 0.881 | [34] 0.977 | [35] 0.841 | [36] 0.972 | [37] 0.935 | [38] 0.919 | [39] 0.914 | [40] 0.96 | [41] 0.962 | [43] 0.891 | [44] 0.887 | [45] 0.865 | [46] 0.951 | [47] 0.922 | [48] 0.958 | [49] 0.974 | [50] 0.894 | [51] 0.956 | [52] 0.942 | [53] 0.96 | [54] 0.956 | [55] 0.794 | [56] 0.954 | [57] 0.885 | [58] 0.866 | [59] 0.96 | [60] 0.878 | [61] 0.963 | [62] 0.911 | [63] 0.881 | [64] 0.874 | [65] 0.943 | [66] 0.881 | [67] 0.955 | [68] 0.976 | [69] 0.979 | [70] 0.955 | [71] 0.962

Cc1nnsc1C(=O)NNc1c(Cl)cccc1Cl
inactive: [1] 0.975 | [2] 0.974 | [3] 0.976 | [4] 0.977 | [5] 0.973 | [6] 0.979 | [7] 0.978 | [8] 0.993 | [9] 0.981 | [10] 0.982 | [11] 0.951 | [12] 0.985 | [13] 0.982 | [14] 0.986 | [15] 0.959 | [16] 0.933 | [17] 0.97 | [18] 0.98 | [19] 0.972 | [20] 0.98 | [21] 0.958 | [22] 0.981 | [23] 0.926 | [24] 1.02 | [25] 0.952 | [26] 1.02 | [27] 0.982 | [28] 1.02 | [29] 0.942 | [30] 0.981 | [31] 0.992 | [32] 0.926 | [33] 0.939 | [34] 0.984 | [35] 0.926 | [36] 1.05 | [37] 0.958 | [38] 0.948 | [39] 0.905 | [40] 0.98 | [41] 1.02 | [43] 0.939 | [44] 0.935 | [45] 0.927 | [46] 0.978 | [47] 0.941 | [48] 0.98 | [49] 0.993 | [50] 0.946 | [51] 0.979 | [52] 0.983 | [53] 0.988 | [54] 0.973 | [55] 0.948 | [56] 0.978 | [57] 0.927 | [58] 0.927 | [59] 1.01 | [60] 0.925 | [61] 0.977 | [62] 0.971 | [63] 0.949 | [64] 0.952 | [65] 0.973 | [66] 0.921 | [67] 0.975 | [68] 0.965 | [69] 0.976 | [70] 0.978 | [71] 0.977
active: [42] 0.844
